Assay results: PubChem BioAssay (Tox21)
Records with an inconclusive call do not appear. Entries that show only a call come without a potency. Calls of active or inactive are those of the source. Calls follow the shape of the dose curve; as a rule, active = well fitted cell-killing curve with a large enough effect in the repeat runs (not every such curve was filed as active); inconclusive = weak or mixed curves, or effect the other way; inactive = no such curve, though single readings can be large or run the other way.

Experiment: qHTS assay to identify small molecule antagonists of the estrogen related receptor signaling pathway with the pleiotropic PPARgamma coactivator (PGC) from Tox21 10K library - cell viability counter screen (AID 1224840); also: nearly all actives have a fitted effect of over 40% in size
Conditions: PGC/ERR reporter cells viability, CellTiter-Fluor, 17.5 h; series mostly up to 92.4 µM
From the text: National Center for Advancing Translational Sciences [NCATS]
NIH Chemical Genomics Center [NCGC]
U.S. Environmental Protection Agency [EPA]
National Institutes of Environmental Health Sciences [NIEHS]
National Toxicology Program [NTP]
U.S. Food and Drug Administration [FDA]
Estrogen related receptors (ERRs), the first orphan nuclear receptors discovered, play an important role in the control of cellular energy metabolism. ERRs are required for high-energy production in response to the environmental challenges. The pleiotropic PPARgamma coactivator (PGC) is a major partner of ERR and a key regulator in energy homeostasis. Together they have been implicated in the etiology of metabolic disorders such as Type 2 diabetes and metabolic syndrome. ERR-alpha was also identified as an adverse marker for breast cancer progression; ERR-alpha-positive tumors have a poor prognosis. To screen and to identify environmental compounds that perturb the ERR and PGC/ERR signaling pathways could provide valuable information for potential therapeutic or preventive measures in the treatment of metabolic disease. To differentiate true PGC/ERR antagonists or agonist from cytotoxic substances, the assay is multiplexed with cell viability assay.
Tox21 Assay Protocol Summary:
The PGC/ERR cells were dispensed at 2,000 cells/5 ul/well in 1536-well white plates using a Multidrop dispenser. After the assay plates were incubated at a 37 C/5% CO2 incubator for 6 hours, 23 nL of compounds dissolved in DMSO, positive and negative controls or DMSO only was transferred to the assay plate by a pin tool. The plates were incubated at 37 C for 17.5 hours. 1 ul/well of CellTiter-Fluor reagent was added into the assay plates using a Flying Reagent Dispenser. After 30-minute incubation at 37 C/5% CO2, the fluorescence intensity in the plates was measured using a ViewLux plate reader.
Potency is read from the fitted curve at half-maximal effect.

Row | Structure (SMILES) | Potency | viability change, negative = cytotoxic
1 | COC(C)OC | inactive | –
2 | C#CCN(C)CCCOc1ccc(Cl)cc1Cl | inactive | –
3 | O=C(OCCc1ccccc1)c1ccccc1 | inactive | –
4 | O=S(c1cc(Cl)cc(Cl)c1O)c1cc(Cl)cc(Cl)c1O | inactive | –
5 | COc1cc2nc(Cl)nc(N)c2cc1OC | inactive | –
6 | Nc1ccc(N)c2c1C(=O)c1ccccc1C2=O | 19.3 µM (active) | –
7 | O=[N+]([O-])c1ccc2[nH]ncc2c1 | inactive | –
8 | CCOC(=O)Cc1cccc2ccccc12 | inactive | –
9 | CCCCC1=NC2(CCCC2)C(=O)N1Cc1ccc(-c2ccccc2-c2nn[nH]n2)cc1 | inactive | –
10 | C[C@H]1C[C@H]2[C@@H]3CCC4=CC(=O)C=C[C@]4(C)[C@@]3(Cl)[C@@H](O)C[C@]2(C)[C@@]1(O)C(=O)CO | inactive | –
11 | COc1cc(Cl)ccc1Oc1ccc(Cl)cc1Cl | inactive | –
12 | CC(C)(COC(=O)c1ccccc1)COC(=O)c1ccccc1 | inactive | –
13 | CCCCC(CC)COC(=O)CCCCCCCCC(=O)OCC(CC)CCCC (stereo not given) | inactive | –
14 | Brc1c2ccccc2c(Br)c2ccccc12 | – | 6.16% [at 8.39 µM] (inactive)
15 | CN1CCC(=C2c3ccccc3Sc3ccccc32)CC1 | inactive | –
16 | CC(=O)[O][Al] | inactive | –
17 | CNCCCN1c2ccccc2CCc2ccccc21 | inactive | –
18 | Cc1cccc(C)c1NC(=O)CN(CC(=O)O)CC(=O)O | inactive | –
19 | O=C(O)c1ccccc1Cl | inactive | –
20 | Cn1c(=O)cc(Oc2ccc(F)cc2F)c2cnc(NCC(C)(C)O)nc21 | inactive | –

Row | Structure (SMILES) | Potency | viability change, negative = cytotoxic
21 | CC(C)(CO)[N+](=O)[O-] | inactive | –
22 | CCC(CC)Nc1ccc(C)c(C)c1 | inactive | –
23 | Nc1ncn([C@H]2C[C@H](O)[C@@H](CO)O2)c(=O)n1 | inactive | –
24 | CN(C)CCCN1c2ccccc2Sc2ccccc21 | inactive | –
25 | CCOC(=O)C(O)c1ccccc1 (stereo not given) | inactive | –
26 | NCc1ccccc1Sc1ccccc1CO | inactive | –
27 | C1CCCNCCC1 | inactive | –
28 | CCOc1ccc(N)c([N+](=O)[O-])c1 | inactive | –
29 | CCCCCCCCCCCCCCOS(=O)(=O)O | inactive | –
30 | c1ccc(-c2ccccn2)nc1 | inactive | –
31 | CCOCC(O)COc1ccc(NC(=O)CC[S+](C)C)cc1 (stereo not given) | inactive | –
32 | CO[C@@H]1[C@H](OC(=O)/C=C/C=C/C=C/C=C/C(=O)O)CC[C@]2(CO2)[C@H]1[C@@]1(C)O[C@@H]1CC=C(C)C | inactive | –
33 | O=C(CS)Nc1ccccc1 | inactive | –
34 | CCC(C)c1cc(C(C)(C)C)c(O)c(C(C)(C)C)c1 (stereo not given) | inactive | –
35 | C/C(=C(\CCOP(=O)(O)O)SC(=O)c1ccccc1)N(C=O)Cc1cnc(C)nc1N | – | -2.4% [at 8.39 µM] (inactive)
36 | CCCCCCCCCCCCCCCCOS(=O)(=O)O | inactive | –
37 | S=C([S-])NCCNC(=S)[S-].[Mn+2] | inactive | –
38 | O=C(O)C(S)C(S)C(=O)O (stereo not given) | inactive | –
39 | COC(=O)c1ccc(I)cc1S(=O)(=O)NC(=O)Nc1nc(C)nc(OC)n1 | inactive | –
40 | Cc1nn(C)c(Oc2ccccc2)c1/C=N/OCc1ccc(C(=O)OC(C)(C)C)cc1 | inactive | –
